# Where a chain is given by its changes, count along the chain named.
# Molecular target: HOXD13 (Homo sapiens, UniProt P35453 263-343)
# Assay: PBM; 200 nM protein, PBS
# Conditions: dsDNA, one strand shown
# HOXD13 (Homo sapiens, UniProt P35453 263-343), sequence (P35453 263-343): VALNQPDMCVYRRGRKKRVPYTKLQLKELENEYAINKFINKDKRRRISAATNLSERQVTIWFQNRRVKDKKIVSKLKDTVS
row,Sequence,binding signal
1,CTCGTTAC,"11.1 upbm affinity estimate (log intensity, higher = more binding, comparable within an allelic series)"
2,AAGTGTTA,"10.7 upbm affinity estimate (log intensity, higher = more binding, comparable within an allelic series)"
3,AATCATAT,"11 upbm affinity estimate (log intensity, higher = more binding, comparable within an allelic series)"
4,TAATAGCA,"11 upbm affinity estimate (log intensity, higher = more binding, comparable within an allelic series)"
5,AAAATTAA,"10.9 upbm affinity estimate (log intensity, higher = more binding, comparable within an allelic series)"
6,ATCGTAAC,"11 upbm affinity estimate (log intensity, higher = more binding, comparable within an allelic series)"
7,AAGTTATT,"10.9 upbm affinity estimate (log intensity, higher = more binding, comparable within an allelic series)"
8,ATAAACGA,"11.4 upbm affinity estimate (log intensity, higher = more binding, comparable within an allelic series)"
9,ATTTTAAC,"11.2 upbm affinity estimate (log intensity, higher = more binding, comparable within an allelic series)"
10,TGATAAAA,"11.3 upbm affinity estimate (log intensity, higher = more binding, comparable within an allelic series)"
11,ATAACTAA,"10.9 upbm affinity estimate (log intensity, higher = more binding, comparable within an allelic series)"
12,ATTAAACA,"11.3 upbm affinity estimate (log intensity, higher = more binding, comparable within an allelic series)"
13,ATAACGAC,"11 upbm affinity estimate (log intensity, higher = more binding, comparable within an allelic series)"
14,AATATAGT,"11 upbm affinity estimate (log intensity, higher = more binding, comparable within an allelic series)"
15,TAAATGAA,"10.9 upbm affinity estimate (log intensity, higher = more binding, comparable within an allelic series)"
16,CGTTATTA,"11.2 upbm affinity estimate (log intensity, higher = more binding, comparable within an allelic series)"
17,AGTATACA,"10.6 upbm affinity estimate (log intensity, higher = more binding, comparable within an allelic series)"

# Molecular target: T1, PAX4 (Homo sapiens, UniProt O43316 9-242, F177V)
# T1 sequence: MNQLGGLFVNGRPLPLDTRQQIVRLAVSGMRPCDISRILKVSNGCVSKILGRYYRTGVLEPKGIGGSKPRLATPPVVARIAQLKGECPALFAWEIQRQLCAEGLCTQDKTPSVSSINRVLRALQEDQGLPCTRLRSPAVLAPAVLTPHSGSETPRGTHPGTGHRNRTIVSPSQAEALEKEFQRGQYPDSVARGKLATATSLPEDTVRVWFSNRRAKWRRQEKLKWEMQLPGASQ
# Assay: PBM; 200 nM protein, PBS
# Conditions: dsDNA, one strand shown
row,Sequence,binding signal
1,ATAATTCA,"10.7 upbm affinity estimate (log intensity, higher = more binding, comparable within an allelic series)"
2,ATTGTATA,"10.5 upbm affinity estimate (log intensity, higher = more binding, comparable within an allelic series)"
3,ATTATATG,"10.6 upbm affinity estimate (log intensity, higher = more binding, comparable within an allelic series)"
4,CTAATATA,"10.8 upbm affinity estimate (log intensity, higher = more binding, comparable within an allelic series)"
5,ATGATATA,"10.7 upbm affinity estimate (log intensity, higher = more binding, comparable within an allelic series)"
6,ATATACAT,"10.6 upbm affinity estimate (log intensity, higher = more binding, comparable within an allelic series)"
7,ATATAATC,"10.6 upbm affinity estimate (log intensity, higher = more binding, comparable within an allelic series)"
8,ATATTATG,"10.7 upbm affinity estimate (log intensity, higher = more binding, comparable within an allelic series)"

# Molecular target: HOXA4 (Homo sapiens, UniProt Q00056 201-287)
# Sequence (Q00056 201-287): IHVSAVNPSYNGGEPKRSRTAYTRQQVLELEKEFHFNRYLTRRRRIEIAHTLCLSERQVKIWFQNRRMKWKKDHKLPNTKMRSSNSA
# Assay: PBM; 200 nM protein, PBS
# Conditions: dsDNA, one strand shown
row,Sequence,binding signal
1,AAGATTGT,"10.7 upbm affinity estimate (log intensity, higher = more binding, comparable within an allelic series)"
2,CTTAGTTA,"11 upbm affinity estimate (log intensity, higher = more binding, comparable within an allelic series)"
3,ATTCAAGC,"11 upbm affinity estimate (log intensity, higher = more binding, comparable within an allelic series)"
4,GATTTGAA,"10.8 upbm affinity estimate (log intensity, higher = more binding, comparable within an allelic series)"
5,CTTAAAAG,"10.4 upbm affinity estimate (log intensity, higher = more binding, comparable within an allelic series)"
6,ATCATGTC,"11 upbm affinity estimate (log intensity, higher = more binding, comparable within an allelic series)"
7,CAAGATAA,"10.9 upbm affinity estimate (log intensity, higher = more binding, comparable within an allelic series)"
8,AAGATAAC,"10.8 upbm affinity estimate (log intensity, higher = more binding, comparable within an allelic series)"
9,ATTTCTTA,"11.1 upbm affinity estimate (log intensity, higher = more binding, comparable within an allelic series)"
10,ACGAAATA,"10.7 upbm affinity estimate (log intensity, higher = more binding, comparable within an allelic series)"
11,AGCAAATC,"10.9 upbm affinity estimate (log intensity, higher = more binding, comparable within an allelic series)"
12,TCCTTTAA,"11.1 upbm affinity estimate (log intensity, higher = more binding, comparable within an allelic series)"
13,CATATGTA,"10.8 upbm affinity estimate (log intensity, higher = more binding, comparable within an allelic series)"

# Molecular target: HOXD13 (Homo sapiens, UniProt P35453 263-343, T313A)
# Sequence (P35453 263-343 T313A): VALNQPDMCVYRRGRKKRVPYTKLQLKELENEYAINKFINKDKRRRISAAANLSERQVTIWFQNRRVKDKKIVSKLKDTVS
# Assay: PBM; 200 nM protein, PBS
# Conditions: dsDNA, one strand shown
row,Sequence,binding signal
1,CTCGTTAC,"10.9 upbm affinity estimate (log intensity, higher = more binding, comparable within an allelic series)"
2,AATCATAT,"11 upbm affinity estimate (log intensity, higher = more binding, comparable within an allelic series)"
3,AAAATTAA,"10.8 upbm affinity estimate (log intensity, higher = more binding, comparable within an allelic series)"
4,ATCGTAAC,"10.9 upbm affinity estimate (log intensity, higher = more binding, comparable within an allelic series)"
5,AAGTTATT,"10.8 upbm affinity estimate (log intensity, higher = more binding, comparable within an allelic series)"
6,ATAAACGA,"11.2 upbm affinity estimate (log intensity, higher = more binding, comparable within an allelic series)"
7,TGATAAAA,"11.2 upbm affinity estimate (log intensity, higher = more binding, comparable within an allelic series)"
8,ATAACTAA,"11 upbm affinity estimate (log intensity, higher = more binding, comparable within an allelic series)"
9,ATTAAACA,"11.2 upbm affinity estimate (log intensity, higher = more binding, comparable within an allelic series)"
10,ATAACGAC,"10.8 upbm affinity estimate (log intensity, higher = more binding, comparable within an allelic series)"
11,AATATAGT,"11.1 upbm affinity estimate (log intensity, higher = more binding, comparable within an allelic series)"
12,TAAATGAA,"10.9 upbm affinity estimate (log intensity, higher = more binding, comparable within an allelic series)"
13,CGTTATTA,"11.1 upbm affinity estimate (log intensity, higher = more binding, comparable within an allelic series)"
14,AGTATACA,"10.7 upbm affinity estimate (log intensity, higher = more binding, comparable within an allelic series)"

# Molecular target: T2, PAX4 (Homo sapiens, UniProt O43316 9-242, R227W)
# T2 sequence: T1 sequence with V169F, R219W
# Assay: PBM; 200 nM protein, PBS
# Conditions: dsDNA, one strand shown
row,Sequence,binding signal
1,ATAATTCA,"10.9 upbm affinity estimate (log intensity, higher = more binding, comparable within an allelic series)"
2,CTAATATA,"10.9 upbm affinity estimate (log intensity, higher = more binding, comparable within an allelic series)"
3,ATATTATG,"10.9 upbm affinity estimate (log intensity, higher = more binding, comparable within an allelic series)"
